Screening data (PubChem BioAssay)
tim10-1 inh – tim10-1 yeast growth inhibition; S. cerevisiae tim10-1 ts strain growth, BacTiter-Glo, 24 h; inhibition, % at 20 µM; actives 2.2% (n = 330,000);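 active means inhibition of at least 40%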;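 further: mutant grown at 25 °C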
NALP1 yeast inh – NALP1 inhibition; AID 2071; inhibition, % at 10 µM; S. cerevisiae NALP1/ASC/caspase-1 growth, X-gal OD620, 72 h; actives 0.61% (n = 280,000); in the data active means inhibition mostly above about 24%, no sharp cut-off; inactive means mostly below about 32%
TIM10 inh – TIM10 yeast growth inhibition; S. cerevisiae TIM10 strain growth, BacTiter-Glo luminescence, 24 h; inhibition, % at 10 µM; actives 1.4% (n = 330,000);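 active means inhibition of 40% or more at the single tested concentration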;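 further: wild-type TIM10 isogenic control strain grown at permissive 25 °C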
V-ATPase pHluor – yeast V-ATPase proton transport regulation by pHLuorin | response, % at 10 µM | AID 504577 | S. cerevisiae, pHLuorin cytosolic pH fluorescence | actives 0.37% (n = 350,000); in the data active means response mostly above about 7.3%, no sharp cut-off; inactive means mostly below about 5.4%; further: actives read high
tim23-1 inh – inhibits growth of tim23-1 mutant yeast; S. cerevisiae tim23-1 growth, BacTiter-Glo luminescence, 24 h; AID 463212; actives 1.3% (n = 330,000); inhibition, % at 20 µM;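 active means growth inhibition of the mutant yeast at or above 50%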;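 further: temperature-sensitive mutant grown at 25 °C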
NLRP3 yeast inh – inhibitors of NALP3 inflammasome in yeast; actives 0.39% (n = 330,000); inhibition, % at 10 µM; Yeast reconstituted NLRP3/ASC/caspase-1, beta-gal luminescence, 24 h;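 active means inhibition of 50% or more; inactive means inhibition below 50%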
NALP3 yeast conf – confirmation of NALP3 inhibitors in yeast; shares compounds with NLRP3 yeast inh; yeast expressing human NALP3, luminescence; inhibition, % at 10 µM; actives 81% (n = 1,300); in the data active means inhibition above about 48%
Casp1 ASC ctr – active in yeast caspase-1-ASC counter-screen for NALP3 inhibitors; shares compounds with NLRP3 yeast inh; yeast expressing Caspase-1-ASC, luminescence counter screen; inhibition, % at 10 µM; actives 66% (n = 1,000); AID 488784
NALP3 yeast rt – confirmation retest of NALP3 inhibitors in yeast | shares compounds with NLRP3 yeast inh | yeast expressing human NALP3, luminescence read-out | inhibition, % at 10 µM | actives 53% (n = 1,000)
Hits are given with their value; i = inactive; nt = no result shown. A selection: hits, their analogues and other compounds. The true share with any hit is near 4.2%. Unless noted, no stated cut-off is given here; in the data, active means inhibition above about 50%; inactive means the rest.

SMILES	tim10-1 inh	NALP1 yeast inh	TIM10 inh	V-ATPase pHluor	tim23-1 inh	NLRP3 yeast inh	NALP3 yeast conf	Casp1 ASC ctr	NALP3 yeast rt
COc1cc(C(=O)N2CCN(C(=O)c3cc(-c4ccccc4)n[nH]3)CC2)cc(OC)c1OC	i	i	i	i	i	i	nt	nt	nt
O=C(Nc1nnc(-c2ccco2)s1)c1ccccc1	i	i	i	i	i	53	58	57	i
O/N=C/c1cc(Br)cc(Br)c1OCc1ccccc1	i	nt	i	i	i	i	i	nt	nt
CC(Sc1nc2ccccc2c(=O)n1C)C(=O)N(C)C1CCCCC1 (configuration not stated)	i	nt	i	i	i	i	nt	nt	nt
Oc1c(C=Nc2ccccc2)sc(=S)n1Cc1ccccc1	i	i	i	i	i	i	nt	nt	nt
COc1ccc(C)cc1-n1nnnc1SCC1CCCCO1 (configuration not stated)	i	i	i	i	i	53	i	nt	nt
CNc1nc(Nc2ccc(C)c(Cl)c2)c2cnn(C)c2n1	i	i	i	i	i	i	nt	nt	nt
Nc1nc(-c2ccc3c(c2)OCCO3)cs1	i	i	i	i	i	i	nt	nt	nt
CCOC(=O)c1ccc2c(c1)nc(COc1ccc(OC)cc1)n2CC	i	i	i	i	i	61	61	i	i
CC(=O)/C=C\c1cn(-c2ncc(C(F)(F)F)cc2Cl)c2ccccc12	i	i	i	i	i	i	nt	nt	nt
CC(Sc1nc(C(F)(F)F)nc2ccccc12)C(=O)NC1CCCC1 (configuration not stated)	i	nt	i	i	i	52	i	nt	nt
O=S(=O)(c1ccc(N2CCCC2)cc1)C(F)(F)F	i	i	i	i	i	55.9	58.6	58.8	i
COc1ccc(-n2nnnc2S(=O)(=O)CC(=O)N2CCCCC2)cc1	i	i	i	i	i	57	62	63	i
O/N=C\c1ccc2noc(-c3ccc(Cl)cc3)c2c1	i	i	i	i	i	i	nt	nt	nt
CCOc1ccccc1C(=O)Nc1ccccc1O	i	i	i	i	i	54	57	56	55
Nc1nc(-c2ccc(Cl)cc2)nn1C(=O)c1cccnc1	i	i	i	20	i	i	nt	nt	nt
CN(C)c1ccc(/C=C/C(=O)c2ccccc2O)cc1	i	i	i	i	i	i	nt	nt	nt
CC(=O)Oc1ccc2occ(C(=O)c3cccs3)c2c1	i	i	i	i	i	75	88	81	77
COC(=O)c1ccc(Oc2ccc(S(=O)(=O)N3CCCCC3)cc2N)cc1	i	56	i	i	i	88	94	93	88
CCCN(CCC)c1nc(-c2ccccn2)nc2ccccc12	i	i	i	i	i	50	76	nt	nt
O=C(Cc1ccccc1)Nc1ccccc1C(=O)NCC1CCCO1 (configuration not stated)	i	i	i	i	i	i	nt	nt	nt
CCOC(=O)C1=Nc2ccccc2C1=[N+]=[N-]	i	75	i	i	i	82	89	97	87
COc1ccccc1C1CC(=O)Oc2cc(C)cc(C)c21 (configuration not stated)	i	nt	i	i	i	nt	nt	nt	nt
OC(CSc1c(Cl)cccc1Cl)CN1CCN(c2ccccc2F)CC1 (configuration not stated)	i	59.5	i	i	i	i	nt	nt	nt
CS(=O)(=O)c1ccc(Sc2nc3ccccc3[nH]2)c([N+](=O)[O-])c1	i	i	i	i	i	i	nt	nt	nt
SMILES	tim10-1 inh	NALP1 yeast inh	TIM10 inh	V-ATPase pHluor	tim23-1 inh	NLRP3 yeast inh	NALP3 yeast conf	Casp1 ASC ctr	NALP3 yeast rt
O=C(NS(=O)(=O)Nc1ccccn1)c1c[nH]c2ccccc12	i	i	i	i	i	i	nt	nt	nt
COc1ccc(C(=O)n2nc(C#N)c(C#N)c2N)cc1	i	37.0	i	i	i	i	nt	nt	nt
COc1ccc(N2CCN(CCNC(=O)c3c(C)cc(=O)oc3C)CC2)cc1	i	28	i	i	i	67	80	86	91
CC1CCC2(CC1)SCC(=O)N2c1ccccc1 (configuration not stated)	i	i	i	i	i	i	nt	nt	nt
Cc1nn(CC(=O)Nc2ccc(N3CCOCC3)cc2)c(C)c1[N+](=O)[O-]	i	nt	i	i	i	i	nt	nt	nt
Cc1sc2ncnc(NCC3(N4CCOCC4)CCCCC3)c2c1C	i	44	i	i	i	i	nt	nt	nt
O=C(Nc1ccc([N+](=O)[O-])cc1)N1CCCCCC1	i	i	i	i	i	i	nt	nt	nt
CC(C)Cc1nnc(NC(=O)CCC(=O)NC2CCCCCCC2)s1	i	i	i	i	i	i	nt	nt	nt
Cc1nc(SCC(=O)NC2CCCC2)c2c(C)c(C)sc2n1	i	i	i	i	i	54	56	i	i
COc1ccc(N(C(=O)c2ccccc2OC)C2C=CS(=O)(=O)C2)c(OC)c1 (configuration not stated)	i	i	i	i	i	i	nt	nt	nt
COc1cc(/C=N/Nc2nc(=O)[nH]nc2C)cc([N+](=O)[O-])c1O	i	i	i	i	i	i	nt	nt	nt
CC(=O)N(/N=C1\Sc2ccccc2C1=O)c1cccc(C)c1	i	i	i	i	i	54	64	i	i
CCS(=O)(=O)c1ccc2oc(Nc3ccc(OC)cc3)nc2c1	i	i	i	i	i	i	i	nt	nt
CCOc1ccc(S(=O)(=O)Nc2ccc(Cl)cn2)c(C)c1C	i	i	i	i	i	60	77	64	i
COc1cc2ccccc2cc1C(=O)N1CCN(c2ccccn2)CC1	i	i	i	i	i	52	87	62	76
CCOC(=O)c1cnn(-c2ccc(F)cc2)c1N	i	i	i	i	i	i	nt	nt	nt
O=C(Nc1ccc(Nc2ccccc2)cc1)c1ccco1	i	i	i	i	i	75	70	79	75
CCOC(=O)N1CCN(C(=O)CSC2=NS(=O)(=O)c3cc(F)ccc3N2)CC1	i	nt	i	i	i	i	nt	nt	nt
[N-]=[N+]=NC[C@H](Cc1ccccc1)N1CC[C@@H](O)CCC1=O	i	i	i	i	i	i	nt	nt	nt
Cc1sc2nc(C3CC3)nc(SCC(=O)NCc3ccco3)c2c1C	i	i	i	i	i	51	i	nt	nt
COc1cc(SC)ccc1C(=O)Nc1ccc(Br)cn1	i	i	i	i	i	i	nt	nt	nt
O=C(c1ccco1)N1CCN(C(=O)c2cccc3c2C(=O)N(Cc2cccnc2)C3)CC1	i	35.8	i	i	i	i	nt	nt	nt
COc1ccc(CCNC(=O)CCCN2C(=O)C(c3ccccc3)Oc3cccnc32)cc1OC (configuration not stated)	i	i	i	i	i	i	nt	nt	nt
COc1cccc(CNC(=O)C2CCN(c3nnc(N4CCCC4=O)s3)CC2)c1	i	i	i	i	i	i	nt	nt	nt
COc1ccc(CCNC(=O)COC(=O)Cc2c[nH]c3ccccc23)cc1OC	i	nt	i	i	i	i	nt	nt	nt
CCOc1ccccc1NC(=O)c1ccc(S(=O)(=O)N(C)c2ccccc2)cc1	i	nt	i	i	i	i	nt	nt	nt
